This note sets out measurements from PubChem BioAssay (EPA / NIEHS).

Active and inactive are the calls of the source. Rule for the calls: active = hit-call score of the fitted dose curve at least 0.9, where 1 is the maximum; inactive = score below 0.9.

The nature of this experiment: ATG_M_19_CIS: Attagene CIS-FACTORIAL HepG2 Assay for M19 Transcription Factor (Internal Marker) (AID 2282939). The note with it: HepG2 Attagene CIS-FACTORIAL M19 internal marker reporter; actives raise or lower the signal. The procedure:
ATG_CIS is a cell-based, multiplexed-readout assay that uses HepG2, a human liver cell line, with measurements taken at 24 hours after chemical dosing in a 24-well plate.ATG_M_19_CIS is one of 52 assay component(s) measured or calculated from the ATG_CIS assay. It is designed to make measurements of mRNA induction, a form of inducible reporter, as detected with fluorescence intensity signals by Reverse transcription polymerase chain reaction (RT-PCR) and Capillary electrophoresis technology.Data from the assay component ATG_M_19_CIS was analyzed into 1 assay endpoint. This assay endpoint, ATG_M_19_CIS, was analyzed with bidirectional fitting relative to DMSO as the negative control and baseline of activity. Using a type of inducible reporter, measures of mRNA for gain or loss-of-signal activity can be used to understand the background control at the transcription factor-level as they relate to the gene . Furthermore, this assay endpoint can be referred to as a secondary readout, because this assay has produced multiple assay endpoints where this one serves a background control function. To generalize the intended target to other relatable targets, this assay endpoint is annotated to the background measurement intended target family, where the subfamily is internal marker.
Human liver HepG2 cells are transiently transfected with multiple reporter transcription units (MRTUs) in 6-well plates using FuGene 6 reagent (Roche; 3 ml FuGene/1 mg DNA). The MRTU constructs are regulated by a cis-regulating element (promoter). […] A major difference between the CIS and TRANS system is that in CIS activities of endogenous TFs are measured, whereas the TRANS assay evaluates changes in activities of exogenous, chimeric NR-Gal4 proteins. […] At the end of 24 hour incubation, total RNA was isolated using TriZol reagent (Invitrogen). The isolated RNA is then reverse-transcribed using oligo(dT) primer and Mo-MLV reverse transcriptase (Invitrogen) with DNAse I (Ambion) treatment for 30 min. The one-tenth of the produced cDNA was amplified by PCR using Taq DNA polymerase (Invitrogen) and two reporter sequence-specific primers. The PCR products were fluorescently labeled by primer extension with 6-arboxyfluorescein (6-FAM) 5'-labeled reporter sequence-specific primer (2 min at 95 C, 20 s at 68 C and 10 min at 72 C) and these products were digested with 5U of HpaI (New England Biolabs) for 2h at 37 C. The fragments were purified using Qiaquick PCR columns (Qiagen), analyzed on an ABI 3130xL genetic analyzer (Applied Biosystems) with peak positions identified by using a set of X-rhodamine (ROX)-labeled MapMarker1000 molecular weight standards (BioVentures). The raw capillary electrophoresis data was processed using Attagraph software (Attagene).
For the compound `COc1nn(C(=O)NS(=O)(=O)c2ccccc2OC(F)(F)F)c(=O)n1C`, the result was inactive.
Take `BrCCCCBr`: the call was inactive.
Still for that read-out and setting: to `C1CN2CCN1CC2` belongs “inactive”; to `CCCCC(CC)C(=O)Cl` (stereo not given), “inactive”; to `Cc1ccc(CCl)cc1`, “inactive”.
On the same count and under the same terms, to `COCC(=O)N(c1c(C)cccc1C)[C@H](C)C(=O)OC` belongs “inactive”.
On to `OCCCCO`, for which the call was inactive.
The same measure, in the same setting: to `[F][Sn]([c]1ccccc1)([c]1ccccc1)[c]1ccccc1` belongs “inactive”; to `CCCCCCCCCCBr`, “inactive”.
Still for that read-out and setting: to `CC(C)(c1ccc(O)c(-c2ccccc2)c1)c1ccc(O)c(-c2ccccc2)c1` belongs “inactive”; to `O=NN1CCOCC1`, “inactive”; to `O=c1[nH]c(=O)n(Cl)c(=O)n1Cl`, “inactive”.
The same measure, in the same setting: to `Brc1ccc(Oc2c(Br)cc(Br)cc2Br)c(Br)c1` belongs “inactive”; to `N#Cc1cccnc1`, “inactive”.
In the case of `N#CCCC(Br)(C#N)CBr` (stereo not given), the compound was classed as inactive.
`CC1(C)[C@H](C(=O)O[C@H](C#N)c2cccc(Oc3ccccc3)c2)[C@@H]1/C=C(\Cl)C(F)(F)F`: the compound was classed as inactive.
The same measure, in the same setting: to `OC[C@@H](O)[C@H]1O[C@@H]2O[C@H](C(Cl)(Cl)Cl)O[C@@H]2[C@H]1O` belongs “inactive”; to `c1cc[c]([Sb]([c]2ccccc2)[c]2ccccc2)cc1`, “inactive”; to `CCCSP(=S)(OCC)Oc1ccc(Cl)cc1Cl` (stereo not given), “inactive”.
Consider `CNC(=O)N(C)c1nc2ccccc2s1`, for which the outcome was inactive.
On the same count and under the same terms, to `CCOC(=O)CC(=O)CCl` belongs “inactive”; to `O=C(O)c1cc(I)cc(I)c1I`, “inactive”.
Still for that read-out and setting: to `CCCSP(=S)(OCC)Oc1ccc(SC)cc1` (stereo not given) belongs “inactive”; to `CCOC(=O)OC1=C(c2cc(C)ccc2C)C(=O)NC12CCC(OC)CC2` (stereo not given), “inactive”; to `CC(C)(COCC1CO1)COCC1CO1` (stereo not given), “inactive”.
The same measure, in the same setting: to `CCC[N+](CCC)(CCC)CCC` belongs “inactive”.
Turning to `CCCCCCCCCCCCBr`, the outcome was inactive.
On the same count and under the same terms, to `CC(C)N(C(=O)CCl)c1ccccc1` belongs “inactive”; to `C[CH2][Hg][S]c1ccccc1C(=O)O`, “inactive”.
Regarding `O=c1[nH]c2ccccc2n1C1CCN(CCCC(c2ccc(F)cc2)c2ccc(F)cc2)CC1`, the result was inactive.
The same measure, in the same setting: to `c1csc(-c2ccc(-c3cccs3)s2)c1` belongs “inactive”; to `CCCCCCCCCCCCOS(=O)(=O)O`, “inactive”; to `CCNc1nc(NCC)nc(SC)n1`, “inactive”.
For `Clc1ccc(C(Cl)(Cl)Cl)cn1`, the compound was classed as inactive.
Same read-out and setting: to `CNC(=O)O/N=C/C(C)(C)S(C)(=O)=O` belongs “inactive”; to `C=CC(Cl)CCl` (stereo not given), “inactive”.
On the same count and under the same terms, to `Cc1ccc2nc3sc(=O)sc3nc2c1` belongs “inactive”.
As for `OC(Cc1ccccc1Cl)(Cn1[nH]cnc1=S)C1(Cl)CC1` (stereo not given), the AC50 is 64.6 µM (active).
Take `Clc1cnc(Oc2ccc(Oc3ncc(Cl)cc3Cl)cc2)c(Cl)c1`: the compound was called inactive.
Same read-out and setting: to `CCOP(=S)(OCC)O/N=C(\C#N)c1ccccc1` belongs “inactive”.

Usually AC50 stands for the concentration at which the activity in the assay is half-maximal.
